For 104 compounds, INHIBITION results are on record in ChEMBL document CHEMBL4513216, “Probing the Open Global Health Chemical Diversity Library for Multistage-Active Starting Points for Next-Generation Antimalarials” (ACS Infect Dis, 2020).

Screen size: about 68,000 compounds; about 2,700 (4%) showed an effect of 50% or more. Only a selection was taken, and strong results are over-represented in it overall.

The test deals with Plasmodium berghei. The experiment in a line: Screen against P. berghei liver stage (PbLuc), transformed with Luciferase, at 2uM. Particulars: tested at 2 uM. The class given is functional, HepG2.
With `Cc1c(Br)cc2c(c1C)OCC(N(C)C)C2=O` (centres undefined), the INHIBITION is -5.64%.
Turning to `O=C(CN1CCOC(CNc2cccnn2)C1)NCc1cccs1` (centres undefined), the INHIBITION worked out at -48.41%.
The figure for `Cc1nc(CN(C)c2nccc(N(C)C)n2)cs1` is -13.89%; for `COc1ccc(CN2CCN(C(=O)c3ccc(C)n3C)CC2)cc1` it is -10.64%; for `COC(=O)CCCn1ccnc1-c1ccccc1` it is 1.42%.
The same measure for `CCCS(=O)(=O)N1CCC2(CCC(=O)N(CCc3ccccc3)C2)CC1`: 15.56%; for `Cc1noc(C)c1CN1CCc2ncnc(-c3ccccc3)c2CC1`: -20.87%.
As for `CC1c2ncc(Cn3cncn3)n2CCN1C(=O)Cc1cccs1` (centres undefined), the INHIBITION turned out to be 28.77%.
In the case of `CCCc1nc(C)cc(N2Cc3cnn(CCO)c3C2)n1`, the INHIBITION was -18.52%.
`O=C(NCCc1ccncc1)[C@H]1C[C@@H]2CCN(c3nncs3)C[C@H]2O1`: the INHIBITION stood at 62.15%.
In the case of `CN1CCN(C(=O)Cc2ccc(S(=O)(=O)C(F)F)cc2)CC1`, the INHIBITION was determined as 63.39%.
With `O=C(CSc1ccc2c(c1)OCCO2)NS(=O)(=O)c1cccnc1`, the INHIBITION was 16.95%.
Turning to `CCN(CC)S(=O)(=O)N1CC[C@H](c2ccccc2)[C@H]2NCCCC[C@H]21`, the INHIBITION is 39.99%.
Turning to `Cc1nn(C)c(C)c1CN(C)C(C(=O)O)c1ccc(F)cc1F` (centres undefined), the INHIBITION came out at 13.99%.
The figure for `Cc1ncc(CN2CCOC(c3ccc(-c4ccccc4F)cn3)C2)s1` (centres undefined) is 48.08%; for `O=C(c1ccnnc1)N1CCN2C[C@H](OCc3ccccn3)C[C@H]2C1` it is 26.94%.
For `CC(=O)N1CCN(c2cc(-n3cccc3)ncn2)CC1`, the INHIBITION is 35.36%.
The same measure for `CCC(O)CN1CCN(C(=O)CCSC)CC1` (centres undefined): -38.59%; for `Cc1cccc(C2(O)CCN(C(=O)c3ccccn3)CC2)c1C`: 14.59%; for `COCCN1CCN(Cc2noc(C3CC3)n2)CC1C` (centres undefined): 53.03%.
Regarding `Cn1cc(CN2CCc3c(CNC(=O)C4CC4)cncc3C2)cn1`, the INHIBITION is reported as -5.13%.
The figure for `CSCC(CCO)NC(=O)c1cccc(C)c1Cl` (centres undefined) is -5.44%; for `COCCC(=O)N1CCc2c(CNc3ncccn3)cncc2C1` it is 17.77%.
`CCN1C(=O)CCCC12CCCN(C(=O)c1occc1C)C2` (centres undefined): the INHIBITION is on record as 46.87%.
The same measure for `O=C(O)c1cc(NS(=O)(=O)c2cccc(Cl)c2F)ccc1Cl`: 36.65%; for `Cc1ccc(NC(=O)N(CCO)CCO)c(OCc2ccccc2)c1`: 68.73%.
With `CC1CCN(C(=O)Cn2cc(I)cn2)CC1`, the INHIBITION came to 66.74%.
As for `CC(C)c1noc(CCC(=O)NC(C)c2nnc3n2CCC3)n1` (centres undefined), the INHIBITION is given as 45.48%.
The same measure for `COc1ccc(CC(=O)N2CCCCC2Cn2cccn2)cc1OC` (centres undefined): -40.17%; for `CN(C)c1ncccc1CNC(=O)N(Cc1ccccc1F)C1CC1`: -20.35%; for `c1ccc(CN2Cc3ccnn3CC(COCc3cccnc3)C2)nc1` (centres undefined): 50.32%.
As for `O=c1cc(Cn2ccnc2)nc2n1CCCN(Cc1ccco1)C2`, the INHIBITION worked out at -0.18%.
Consider `CN(C(=O)c1cccc(NCc2cccs2)c1)C(C1CC1)C1CC1`, for which the INHIBITION is listed as 29.41%.
Turning to `NC(=O)c1cccc(CC2CCN(C(=O)CO)C2)c1` (centres undefined), the INHIBITION came to -5.6%.
As for `CC(=O)N1CCC(CCNC(C)c2cc(F)cc(F)c2)CC1` (centres undefined), the INHIBITION amounted to 14.63%.
With `CC(OCC1CC1)C(=O)N1CCCN(c2nc3ccccc3[nH]2)CC1` (centres undefined), the INHIBITION came to -38.2%.
For the compound `Cc1nc(C(NS(=O)(=O)N(C)C)c2ccccc2F)no1` (centres undefined), the INHIBITION is given as -1.56%.
As to `Cc1nc(-c2cc(Cl)c3c(c2)CC(CN)O3)c[nH]1` (centres undefined), the INHIBITION is on record as 74.44%.
As to `Cc1nnc([C@]23COC[C@H]2CN(Cc2nccs2)C3)o1`, the INHIBITION turned out to be 51.36%.
`COCCN(Cc1ccncc1)C(=O)C1COc2c(cccc2OC)C1` (centres undefined): the INHIBITION is 45.82%.
In the case of `O=C(NCCc1ccccc1)N1C[C@@H]2C[C@H](C(=O)N3CCCC3)[C@H](C1)O2`, the INHIBITION was -0.89%.
Consider `CCS(=O)(=O)N1CCC(c2nnc(C3CC3)o2)CC1`, for which the INHIBITION amounted to 54.82%.
Take `CCc1cnc(CN(C(C)=O)C2CCN(CCN3CCCCC3)C2)o1` (centres undefined): the INHIBITION is on record as 56.02%.
The same measure for `CCSCc1ccnc(NC(=O)C2CCCO2)c1` (centres undefined): 31.62%; for `CC1=N[C@@]2(CC[C@@H]3CN(CC4CC4)C[C@@H]32)C(=O)N1CC(C)C`: 28.85%; for `Cc1ccc(C(=O)N2C[C@H]3CCC[C@@]3(COCC3CCOCC3)C2)o1`: -35.36%.
As to `Cc1ccccc1-c1cncc(C2CCN(Cc3cnn(C)c3)CC2)n1`, the INHIBITION is listed as 18.22%.
For `Cc1cncc(C(=O)N2CCO[C@H]3[C@H](Oc4ccccn4)CC[C@@H]32)c1`, the INHIBITION was 28.88%.
The figure for `O=S(=O)(NCC1(c2cccs2)CCOCC1)c1cccnc1` is -0.59%; for `COc1ccc(OCCN(C)Cc2nc3c(cnn3C)c(=O)[nH]2)cc1` it is 72.31%.
On to `N#Cc1ncn(CCC(=O)Nc2ccc(Cl)cc2F)n1`, for which the INHIBITION is recorded as 5.52%.
As for `Cn1cc(CC(=O)N2CCCC(n3cncn3)C2)cn1` (centres undefined), the INHIBITION was 38.76%.
In the case of `CCc1ncc(S(C)(=O)=O)c(C2CCCNC2)n1` (centres undefined), the INHIBITION is on record as 18.8%.
In the case of `CC(O)CN1CCN(Cc2coc(-c3ccccc3Cl)n2)CC1` (centres undefined), the INHIBITION amounted to -7.16%.
Consider `COCc1cn(CC2CCN(Cc3nc(C)c[nH]3)CC2)nn1`, for which the INHIBITION was -37.15%.
On to `COC(=O)c1ccc(S(=O)(=O)N(C)CC(N)=O)c(Cl)c1`, for which the INHIBITION is -3.54%.
On to `O=C(c1cc(=O)c(OCc2ccccc2F)co1)N1CCSCC1`, for which the INHIBITION is on record as 36.6%.
In the case of `CCOC(=O)[C@@H]1[C@@H](c2ccccc2)CN2CCN(C(C)=O)C[C@H]12`, the INHIBITION was determined as 40.13%.
The figure for `O=c1[nH]c2cn(-c3ccc(F)cc3)c(=O)n2n1Cc1cccc(Cl)c1` is 58%; for `CC(C)NC(=O)C1CN(C(=O)Nc2ccccc2)CC12CCOCC2` (centres undefined) it is 47.1%.
For `Cc1cc(C)n(-c2nc(C(=O)NCCN3CCC(C)CC3)cs2)n1`, the INHIBITION is -39.93%.
For `Cc1nn(C)c(Oc2ccccc2)c1CNC1CCOc2ccccc21` (centres undefined), the INHIBITION is -15.64%.
With `COc1cccc(CC(=O)N2CCC(NCc3c[nH]nc3C)CC2)c1`, the INHIBITION turned out to be 55.06%.
As to `O=C(C1CCCN(CCc2ccc3c(c2)CCO3)C1)N1CCCC1` (centres undefined), the INHIBITION is -0.62%.
The figure for `Cn1cc(C(=O)N2CCN(Cc3cscn3)CC2)ccc1=O` is -15.08%.
For the compound `Cc1noc(NC(=O)c2ccc(Br)cc2)n1`, the INHIBITION worked out at -43.47%.
The figure for `COC(=O)C1CCCCN1C(=O)c1ccc(N(C)C)cc1F` (centres undefined) is 36.67%; for `CC(C)CN1CCC2(CC1)C(=O)Nc1ccc(C(=O)N(C)C)cc12` it is 11.28%; for `O=C1CC(c2ccncc2)C2(CCN(CC3CC3)CC2)N1` (centres undefined) it is 22.2%.
Regarding `CC(C(=O)Nc1cccc(F)c1)N(C)CCN1CCOCC1` (centres undefined), the INHIBITION amounted to 57.23%.
On to `CNC(=O)CN1CCOCC12CCN(C(=O)c1ccccc1)CC2`, for which the INHIBITION was -41.11%.
For `CCc1nc(CN(C(C)=O)C2CCN(CCc3cnn(C)c3)C2)no1` (centres undefined), the INHIBITION is -10.66%.
For the compound `CCc1nc(CC(=O)N2CCCCC2Cn2cccn2)cs1` (centres undefined), the INHIBITION is 21.12%.
The same measure for `Cc1cc(OCC(=O)N2CCCC(c3ccn[nH]3)C2)no1` (centres undefined): 24.31%; for `Cc1noc(C)c1CN1CC[C@H]2OCC[C@@H](C(=O)NCC3CC3)[C@@H]2C1`: 6.04%; for `COc1ccccc1C(O)CNCc1c(C(C)C)nn(C)c1N(C)C` (centres undefined): 63.95%.
As to `COc1cccc(N2CCN(C(=O)C(C)Oc3ccccc3)CC2=O)c1` (centres undefined), the INHIBITION amounted to 24.28%.
Take `CCC(O)CN1CCN(C(=O)c2cccc3c2OCC(=O)N3)CC1` (centres undefined): the INHIBITION came out at -29.24%.
The figure for `COC(=O)[C@H]1CN(C(C)=O)CCN1C(C)=O` is 56.21%; for `CCC(CCN)n1ccc(C(F)(F)F)n1` (centres undefined) it is -31.71%.
Consider `Cc1ccc(C(=O)N2CCC3(CC2)CCN(CCN(C)C)C3=O)cn1`, for which the INHIBITION turned out to be 39.92%.
The same measure for `CC(O)CN1CCC(CNCc2ccc(C(N)=O)cc2)CC1` (centres undefined): -63.41%.
On to `CN1C(=O)CCC12CCCN(C(=O)c1ccncc1F)C2` (centres undefined), for which the INHIBITION worked out at -39.56%.
For `O=C(Nc1ccccc1)N1CCc2nc(C(=O)N3CCCC3)sc2CC1`, the INHIBITION is on record as -18.86%.
As to `Cc1ccc(CN2CCN(c3cncc(N(C)C)n3)CC2=O)cc1C`, the INHIBITION is given as 27.72%.
The same measure for `CN(Cc1ccncn1)C(=O)CCc1[nH]nc2c1CCCC2`: -2.31%.
On to `CN(C)c1nc2c(c(N(C)C)n1)CCN(C(=O)CN1C[C@H]3CC[C@@H]1C3)C2`, for which the INHIBITION is reported as -34.98%.
The same measure for `CN1C[C@@H](F)[C@@H](OCc2nc3ccc(C#N)cc3[nH]2)C1`: 52.91%; for `CCOc1ccccc1CNCC1CCN(CC(C)O)CC1` (centres undefined): 21.43%; for `COc1ccc2[nH]cc(CCNC(=O)C3CCCN(C(C)=O)C3)c2c1` (centres undefined): 13.65%.
As to `O=C(CCOc1ccc(F)cc1)N1CCCC1Cn1cccn1` (centres undefined), the INHIBITION was 70.27%.
With `N[C@H]1c2ccccc2C[C@@H]1NC(=O)C1CCN(Cc2ccco2)CC1`, the INHIBITION came out at 22.88%.
The figure for `Cn1ncc(C(=O)O)c1C(=O)Nc1nc2ccc(Br)cc2s1` is 3.27%; for `c1cc2occc2c(N2CCCC(c3nncn3C3CC3)C2)n1` (centres undefined) it is 12.62%.
With `Cc1ncccc1NC(=O)C1=NOC2(CCN(Cc3nccs3)C2)C1` (centres undefined), the INHIBITION was 16.87%.
Regarding `Cc1ccc(C(=O)N2CCn3cc(CN(C)Cc4ccco4)nc3C2)o1`, the INHIBITION was -40.76%.
Regarding `CC(C)C(=O)NCC(=O)N(C)C1CCCN(CCc2ccccc2)C1` (centres undefined), the INHIBITION is recorded as 15.44%.
The same measure for `C=c1ccoc1=C1NN=C(CNCCn2cc(C)cn2)O1`: 32.63%.
As for `CCc1nc(CN2CCCN(C(=O)c3occc3C)CC2)cs1`, the INHIBITION is reported as 21.52%.
On to `CCn1nc(C)c2ncnc(N3CCCC(C)C3)c21` (centres undefined), for which the INHIBITION is 73.48%.
The figure for `Cn1ncnc1NCc1ccccc1Cl` is 6.75%.
The figure for `Cc1nc(C(=O)N2CCCC(n3cncn3)C2)cs1` (centres undefined) is -81.94%; for `CC(C)(C)C(=O)NCCC(=O)NS(=O)(=O)c1cccc(C#N)c1` it is -49%.
With `CNC(=O)CCOC(=O)c1cccc(-n2ccc(C(F)(F)F)n2)c1`, the INHIBITION is 13.1%.
